Test results published in PubChem BioAssay (EPA / NIEHS).
“And” between values parts separate entries of the source, which are not always exact repeats. Identical values can stand only once. The source holds several records for some structures; these can differ, active in one and inactive in another. The source made the active and inactive calls. The calls were made as follows: active = hit-call score of the fitted dose curve at least 0.9, where 1 is the maximum; inactive = score below 0.9.

Assays:
[1] = read-out: Interleukin-1 alpha (IL1a), IL1A (gene 3552); assay: BSK_KF3CT_IL1a: BioMAP Diversity Plus: KF3CT Assay for Interleukin-1 alpha (IL1a) Biomarker Activity (AID 2283070); conditions: primary human keratinocytes with fibroblasts; actives raise or lower the signal
Procedure, shortened: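 Human keratinocyte plus foreskin fibroblast primary co-culture, sampled 24 h after chemical dosing. IL-1a measured by ELISA; responses fitted bidirectionally against DMSO baseline (negative control), so gain or loss of signal both count.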

[2] = read-out: TIMP metallopeptidase inhibitor 2 (TIMP2), TIMP2 (gene 7077); assay: BSK_KF3CT_TIMP2: BioMAP Diversity Plus: KF3CT Assay for TIMP metallopeptidase inhibitor 2 (TIMP2) Biomarker Activity (AID 2283071); conditions: primary human keratinocytes with fibroblasts; actives raise or lower the signal
Procedure, shortened: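 Keratinocyte–fibroblast co-culture, 24 h exposure; TIMP-2 ELISA, DMSO-normalised bidirectional fit. Parallel SRB (0.1%, TCA-fixed, 560 nm) total-protein staining gauges cytotoxicity.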

[3] = read-out: Transforming growth factor beta 1 (TGFb1), TGFB1 (gene 7040); assay: BSK_KF3CT_TGFb1: BioMAP Diversity Plus: KF3CT Assay for Transforming growth factor beta 1 (TGFb1) Biomarker Activity (AID 2283072); conditions: primary human keratinocytes with fibroblasts; actives raise or lower the signal
Procedure, shortened: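 Signal changes in either direction, relative to DMSO, define activity here. TGF-b1 is read by ELISA from a human keratinocyte-fibroblast co-culture 24 h post-dose.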

[4] = read-out: C-C motif chemokine 2 (Homo sapiens) (UniProt P13500); assay: BSK_KF3CT_MCP1: BioMAP Diversity Plus: KF3CT Assay for Monocyte Chemoattractant Protein 1 (MCP1/CCL2) Biomarker Activity (AID 2283073); conditions: primary human keratinocytes with fibroblasts; actives raise or lower the signal
Procedure, shortened: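 Human keratinocyte plus foreskin fibroblast primary co-culture exposed to chemical for 24 h. MCP-1 levels measured by ELISA. Bidirectional curve fitting relative to DMSO negative control as baseline.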

[5] = read-out: Matrix Metallopeptidase 9 (MMP9), MMP9 (gene 4318); assay: BSK_KF3CT_MMP9: BioMAP Diversity Plus: KF3CT Assay for Matrix Metallopeptidase 9 (MMP9) Biomarker Activity (AID 2283074); conditions: primary human keratinocytes with fibroblasts; actives raise or lower the signal;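 as to AC50: MMP9 protein level quantified by ELISA in the co-culture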
Procedure, shortened: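 Keratinocyte plus foreskin fibroblast human primary skin co-culture was dosed with chemical and MMP-9 was quantified by ELISA 24 h later. Bidirectional curve fitting used DMSO as negative control and activity baseline.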

[6] = read-out: urokinase plasminogen activator (uPA), PLAU (gene 5328); assay: BSK_KF3CT_uPA: BioMAP Diversity Plus: KF3CT Assay for urokinase plasminogen activator (uPA) Biomarker Activity (AID 2283075); conditions: primary human keratinocytes with fibroblasts; actives raise or lower the signal
Procedure, shortened: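 Human keratinocyte plus foreskin fibroblast primary co-culture exposed to chemical for 24 h. uPA levels were quantified by ELISA, and activity was fitted bidirectionally against a DMSO negative-control baseline.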

CD40, CD40 (gene 958) [7] = assay: BSK_LPS_CD40: BioMAP Diversity Plus: LPS Assay for CD40 Biomarker Activity (AID 2283076); conditions: primary human HUVEC with PBMC; actives raise or lower the signal
Procedure, shortened: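 Primary human umbilical vein endothelial cells co-cultured with peripheral blood mononuclear cells, LPS-stimulated, were dosed with chemical and read 24 h later. CD40 levels were measured by ELISA and fitted bidirectionally against DMSO as negative control and baseline.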

[8] = read-out: E-selectin (Homo sapiens) (UniProt P16581); assay: BSK_LPS_Eselectin: BioMAP Diversity Plus: LPS Assay for Eselectin Biomarker Activity (AID 2283077); conditions: primary human HUVEC with PBMC; actives raise or lower the signal
Procedure, shortened: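 Human umbilical vein endothelial cells co-cultured with peripheral blood mononuclear cells under LPS stimulation; E-selectin measured by ELISA 24 h after chemical dosing. Activity fitted bidirectionally against DMSO as negative control and baseline.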

[9] = read-out: Interleukin-8 (IL8), CXCL8 (gene 3576); assay: BSK_LPS_IL8: BioMAP Diversity Plus: LPS Assay for Interleukin-8 (IL8) Biomarker Activity (AID 2283078); conditions: primary human HUVEC with PBMC; actives raise or lower the signal
Procedure, shortened: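 Human umbilical vein endothelial cells co-cultured with PBMC were stimulated with LPS; IL-8 levels were measured by ELISA 24 h after chemical dosing. Activity was fitted bidirectionally against DMSO as negative control and baseline.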

[10] = BSK_LPS_SRB: Viability Assessment in the BioMAP Diversity Plus: LPS Assay (AID 2283079); conditions: primary human HUVEC with PBMC;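 also: total protein by sulforhodamine B absorbance as a cytotoxicity measure; measured one day after compound addition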
Procedure, shortened: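 Human umbilical vein endothelial cells co-cultured with PBMC (LPS system) were dosed for 24 h. Total protein was stained with 0.1% sulforhodamine B after 10% TCA fixation, read at 560 nm, and fitted bidirectionally against DMSO baseline.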

[11] = read-out: Interleukin-1 alpha (IL1a), IL1A (gene 3552); assay: BSK_LPS_IL1a: BioMAP Diversity Plus: LPS Assay for Interleukin-1 alpha (IL1a) Biomarker Activity (AID 2283080); conditions: primary human HUVEC with PBMC; actives raise or lower the signal
Procedure, shortened: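 Human umbilical vein endothelial cells co-cultured with peripheral blood mononuclear cells were LPS-stimulated and exposed to test chemicals for 24 h. IL-1 alpha was quantified by ELISA, with bidirectional curve fitting against DMSO as the negative control and baseline.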

[12] = read-out: Monocyte Chemoattractant Protein-1 (MCP1), CCL2 (gene 6347); assay: BSK_LPS_MCP1: BioMAP Diversity Plus: LPS Assay for Monocyte Chemoattractant Protein-1 (MCP1) Biomarker Activity (AID 2283081); conditions: primary human HUVEC with PBMC; actives raise or lower the signal;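 as to AC50: secreted MCP-1 protein quantified by ELISA in culture supernatant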
Procedure, shortened: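 HUVEC plus PBMC co-culture (human primary cells, LPS system) exposed to test chemical for 24 h; MCP-1 measured by ELISA. Bidirectional curve fitting against DMSO baseline; parallel SRB total-protein staining flags overt cytotoxicity.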

[13] = BSK_LPS_PGE2: BioMAP Diversity Plus: LPS Assay for Prostaglandin E2 (PGE2) Biomarker Activity (AID 2283082); conditions: primary human HUVEC with PBMC; actives raise or lower the signal;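 as to AC50: secreted prostaglandin E2 measured by ELISA in LPS-stimulated co-culture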
Procedure, shortened: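 Endpoint derived from bidirectional curve fitting versus DMSO of ELISA-measured PGE2 in LPS-stimulated human primary vascular co-culture (HUVEC with PBMC) harvested at 24 h.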

[14] = read-out: Macrophage colony-stimulating factor (MCSF), CSF1 (gene 1435); assay: BSK_LPS_MCSF: BioMAP Diversity Plus: LPS Assay for Macrophage colony-stimulating factor (MCSF) Biomarker Activity (AID 2283083); conditions: primary human HUVEC with PBMC; actives raise or lower the signal
Procedure, shortened: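 Human umbilical vein endothelial cells co-cultured with peripheral blood mononuclear cells were exposed to compound for 24 h. M-CSF levels were measured by ELISA, and bidirectional curve fitting used DMSO as the negative control and baseline.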

[15] = read-out: Tissue Factor, F3 (gene 2152); assay: BSK_LPS_TissueFactor: BioMAP Diversity Plus: LPS Assay for Tissue Factor Biomarker Activity (AID 2283084); conditions: primary human HUVEC with PBMC; actives raise or lower the signal
Procedure, shortened: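 Human umbilical vein endothelial cells co-cultured with peripheral blood mononuclear cells were dosed and stimulated with LPS. Cell-surface CD142 was quantified by ELISA at 24 h. Activity was fitted bidirectionally against DMSO baseline.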

[16] = read-out: Tumor necrosis factor (Homo sapiens) (UniProt P01375); assay: BSK_LPS_TNFa: BioMAP Diversity Plus: LPS Assay for Tumour Necrosis Factor alpha (TNFa) Biomarker Activity (AID 2283085); conditions: primary human HUVEC with PBMC; actives raise or lower the signal;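 as to AC50: TNFa protein level quantified by ELISA in the co-culture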
Procedure, shortened: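 Primary human vascular co-culture of HUVEC and PBMC; TNFa ELISA 24 h after treatment, analysed as increase or decrease relative to DMSO control.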

[17] = read-out: Vascular cell adhesion molecule 1 (VCAM1), VCAM1 (gene 7412); assay: BSK_LPS_VCAM1: BioMAP Diversity Plus: LPS Assay for Vascular cell adhesion molecule 1 (VCAM1) Biomarker Activity (AID 2283086); conditions: primary human HUVEC with PBMC; actives raise or lower the signal
Procedure, shortened: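 Primary human vascular co-culture (umbilical vein endothelium plus PBMC) stimulated with LPS received chemical; 24 h later VCAM-1 was read by ELISA. Overt cytotoxicity was assessed by sulforhodamine B staining of parallel cultures at the same time point.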

CD38, CD38 (gene 952) = assay: BSK_SAg_CD38: BioMAP Diversity Plus: SAg Assay for CD38 Biomarker Activity (AID 2283087); conditions: primary human HUVEC with PBMC; actives raise or lower the signal
Procedure, shortened: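 Fluorescence ELISA of cell-surface CD38 served as the read-out, with either increase or decrease fitted against DMSO controls. Cells were a human umbilical vein endothelium plus PBMC co-culture under SEB/TSST-1 stimulation, measured 24 h after dosing.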

CD40, CD40 (gene 958) [18] = assay: BSK_SAg_CD40: BioMAP Diversity Plus: SAg Assay for CD40 Biomarker Activity (AID 2283088); conditions: primary human HUVEC with PBMC; actives raise or lower the signal
Procedure, shortened: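 Human umbilical vein endothelial cells co-cultured with PBMC; CD40 levels measured by ELISA with fluorescence read-out 24 h after chemical dosing. Gain or loss of signal fitted bidirectionally against DMSO baseline.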

CD69, CD69 (gene 969) = assay: BSK_SAg_CD69: BioMAP Diversity Plus: SAg Assay for CD69 Biomarker Activity (AID 2283089); conditions: primary human HUVEC with PBMC; actives raise or lower the signal;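 as to AC50: cell surface CD69 protein quantified by ELISA with fluorescence detection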
Procedure, shortened: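 ELISA, fluorescence read-out: CD69 on human umbilical vein endothelial cell + PBMC co-culture, 24 h post-dosing. Gain or loss of signal fitted bidirectionally against DMSO baseline.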

Measured: AC50

E-selectin (Homo sapiens), sequence (P16581 whole entry, looked up): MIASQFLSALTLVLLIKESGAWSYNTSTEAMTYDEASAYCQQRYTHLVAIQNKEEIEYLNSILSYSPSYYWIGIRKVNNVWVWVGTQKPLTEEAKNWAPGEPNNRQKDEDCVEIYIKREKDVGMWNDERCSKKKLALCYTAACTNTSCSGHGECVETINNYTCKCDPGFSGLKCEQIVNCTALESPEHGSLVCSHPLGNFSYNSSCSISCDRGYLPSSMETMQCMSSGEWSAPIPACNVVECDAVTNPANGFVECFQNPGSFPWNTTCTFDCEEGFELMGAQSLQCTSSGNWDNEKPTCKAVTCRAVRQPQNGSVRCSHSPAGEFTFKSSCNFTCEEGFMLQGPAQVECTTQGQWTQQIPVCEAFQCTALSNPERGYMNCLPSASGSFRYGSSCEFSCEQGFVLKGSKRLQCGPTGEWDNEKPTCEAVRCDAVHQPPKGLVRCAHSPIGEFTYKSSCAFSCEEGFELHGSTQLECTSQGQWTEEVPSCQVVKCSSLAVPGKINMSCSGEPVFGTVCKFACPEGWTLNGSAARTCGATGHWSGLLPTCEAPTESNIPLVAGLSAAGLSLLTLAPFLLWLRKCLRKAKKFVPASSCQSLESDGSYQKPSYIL
Tumor necrosis factor (Homo sapiens), sequence (P01375 whole entry, looked up): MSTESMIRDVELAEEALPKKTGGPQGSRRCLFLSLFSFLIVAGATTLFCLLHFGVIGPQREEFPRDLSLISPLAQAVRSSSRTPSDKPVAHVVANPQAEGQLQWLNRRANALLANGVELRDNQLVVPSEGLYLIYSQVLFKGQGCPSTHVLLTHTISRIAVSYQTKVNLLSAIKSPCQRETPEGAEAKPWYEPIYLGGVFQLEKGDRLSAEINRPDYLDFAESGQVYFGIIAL

C=CC1(C)OC(=O)N(c2cc(Cl)cc(Cl)c2)C1=O (stereo unspecified)
inactive: all assays above

N#CC(CCc1ccc(Cl)cc1)(Cn1cncn1)c1ccccc1 (stereo unspecified)
active: [13] 3.75 µM
inactive: all other assays above

COc1ccc(C(c2ccc(OC)cc2)C(Cl)(Cl)Cl)cc1
active: [1] 7.74 µM | [5] 12.7 µM | CD40, CD40 (gene 958) [7] 23.3 µM | [8] 27.5 µM | [9] 25 µM | [10] 20 µM | [11] 32.5 µM | [12] 29.7 µM | [14] 20 µM | [16] 12.2 µM | [17] 20 µM | CD38, CD38 (gene 952) 14.9 µM | CD40, CD40 (gene 958) [18] 15.3 µM | CD69, CD69 (gene 969) 25.4 µM
inactive: [2] | [4] | [6] | [13] | [15]

C=CCC1=C(C)C(OC(=O)C2C(C=C(C)C)C2(C)C)CC1=O (stereo unspecified)
inactive: [1] | [2] | [4] | [6] | CD40, CD40 (gene 958) [7] | [8] | [13] | [15]
active: [1] 34.3 µM and 38.6 µM | [2] 31.1 µM and 32.9 µM and 26.7 µM | [4] 33.6 µM and 36.4 µM and 28.4 µM | [5] 33.6 µM [middle of 4 runs] | [6] 33.8 µM and 33.3 µM | CD40, CD40 (gene 958) [7] 24.2 µM and 21 µM and 27.6 µM | [8] 31.5 µM and 33.3 µM and 33.1 µM | [9] 32 µM [middle of 4 runs] | [10] 33.1 µM [middle of 4 runs] | [11] 34.3 µM [middle of 4 runs] | [12] 35.7 µM [middle of 4 runs] | [13] 33.7 µM and 5.54 µM | [14] 24.4 µM [middle of 4 runs] | [15] 33.8 µM and 31.9 µM | [16] 34.3 µM [middle of 4 runs] | [17] 31 µM [middle of 4 runs] | CD38, CD38 (gene 952) 30.5 µM and 34.3 µM and 31.6 µM | CD40, CD40 (gene 958) [18] 31.7 µM [middle of 4 runs] | CD69, CD69 (gene 969) 30.1 µM [middle of 4 runs]
